This note sets out measurements from ChEMBL document CHEMBL2218924, “A broad activity screen in support of a chemogenomic map for kinase signalling research and drug discovery” (Biochem J, 2013).

The target of experiment [1] is Tyrosine-protein kinase SYK (Homo sapiens) (UniProt P43405). The following applies: at 10 µM.
The target in experiment [2] is T1, Mitogen-activated protein kinase kinase kinase 7 (Homo sapiens) (UniProt O43318).
T1 sequence (whole entry): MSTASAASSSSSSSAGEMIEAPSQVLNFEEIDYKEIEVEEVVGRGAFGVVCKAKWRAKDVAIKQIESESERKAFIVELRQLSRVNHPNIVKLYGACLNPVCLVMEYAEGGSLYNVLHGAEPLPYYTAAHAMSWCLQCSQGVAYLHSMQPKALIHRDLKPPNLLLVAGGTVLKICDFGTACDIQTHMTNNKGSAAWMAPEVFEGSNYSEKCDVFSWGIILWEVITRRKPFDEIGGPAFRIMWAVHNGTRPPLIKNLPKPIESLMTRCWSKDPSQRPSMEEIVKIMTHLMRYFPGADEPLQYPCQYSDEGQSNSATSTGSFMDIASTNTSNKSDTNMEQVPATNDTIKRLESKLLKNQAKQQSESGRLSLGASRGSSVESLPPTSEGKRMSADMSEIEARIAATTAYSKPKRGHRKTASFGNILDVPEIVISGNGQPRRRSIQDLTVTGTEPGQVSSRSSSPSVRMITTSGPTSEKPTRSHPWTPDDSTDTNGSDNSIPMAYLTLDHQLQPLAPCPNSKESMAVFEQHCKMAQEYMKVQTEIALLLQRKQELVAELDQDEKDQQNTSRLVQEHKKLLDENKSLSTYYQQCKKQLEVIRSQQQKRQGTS
The following applies: at 1 µM.

The target in experiment [3] is T1, Mitogen-activated protein kinase kinase kinase 7 (Homo sapiens). The following applies: at 10 µM.
Experiment [4] has as its target T2, Serine/threonine-protein kinase TAO1 (Homo sapiens) (UniProt Q7L7X3).
T2 sequence (whole entry): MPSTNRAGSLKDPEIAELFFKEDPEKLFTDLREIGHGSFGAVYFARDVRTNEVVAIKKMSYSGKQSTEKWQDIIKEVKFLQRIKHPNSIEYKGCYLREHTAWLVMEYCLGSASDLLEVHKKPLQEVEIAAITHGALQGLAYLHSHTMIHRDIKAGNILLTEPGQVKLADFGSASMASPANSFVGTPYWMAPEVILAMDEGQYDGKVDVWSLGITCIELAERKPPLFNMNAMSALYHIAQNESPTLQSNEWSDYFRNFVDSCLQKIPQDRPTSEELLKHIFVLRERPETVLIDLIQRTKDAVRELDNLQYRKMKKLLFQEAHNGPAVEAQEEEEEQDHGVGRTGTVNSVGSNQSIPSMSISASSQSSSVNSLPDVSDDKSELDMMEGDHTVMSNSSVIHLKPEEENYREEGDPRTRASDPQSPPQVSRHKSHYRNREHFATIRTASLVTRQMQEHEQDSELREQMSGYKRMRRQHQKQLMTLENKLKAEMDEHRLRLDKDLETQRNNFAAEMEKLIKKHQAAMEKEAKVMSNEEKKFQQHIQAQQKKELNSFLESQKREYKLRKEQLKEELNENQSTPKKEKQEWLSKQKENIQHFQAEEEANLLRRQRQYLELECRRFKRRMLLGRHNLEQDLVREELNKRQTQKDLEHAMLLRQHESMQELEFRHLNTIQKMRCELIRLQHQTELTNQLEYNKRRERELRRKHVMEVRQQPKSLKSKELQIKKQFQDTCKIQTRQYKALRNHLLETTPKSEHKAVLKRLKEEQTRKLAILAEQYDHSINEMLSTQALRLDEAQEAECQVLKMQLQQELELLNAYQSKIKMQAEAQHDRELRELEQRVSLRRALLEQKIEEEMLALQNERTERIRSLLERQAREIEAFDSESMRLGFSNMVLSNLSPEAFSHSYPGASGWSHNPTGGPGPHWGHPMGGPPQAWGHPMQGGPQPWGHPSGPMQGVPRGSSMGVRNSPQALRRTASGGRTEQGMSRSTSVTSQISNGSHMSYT
To be noted: at 1 µM.

For experiment [5], the target named is T2, Serine/threonine-protein kinase TAO1 (Homo sapiens). To be noted: at 10 µM.
Experiment [6] concerns the target T3, Serine/threonine-protein kinase TAO2 (Homo sapiens) (UniProt Q9UL54).
T3 sequence (whole entry): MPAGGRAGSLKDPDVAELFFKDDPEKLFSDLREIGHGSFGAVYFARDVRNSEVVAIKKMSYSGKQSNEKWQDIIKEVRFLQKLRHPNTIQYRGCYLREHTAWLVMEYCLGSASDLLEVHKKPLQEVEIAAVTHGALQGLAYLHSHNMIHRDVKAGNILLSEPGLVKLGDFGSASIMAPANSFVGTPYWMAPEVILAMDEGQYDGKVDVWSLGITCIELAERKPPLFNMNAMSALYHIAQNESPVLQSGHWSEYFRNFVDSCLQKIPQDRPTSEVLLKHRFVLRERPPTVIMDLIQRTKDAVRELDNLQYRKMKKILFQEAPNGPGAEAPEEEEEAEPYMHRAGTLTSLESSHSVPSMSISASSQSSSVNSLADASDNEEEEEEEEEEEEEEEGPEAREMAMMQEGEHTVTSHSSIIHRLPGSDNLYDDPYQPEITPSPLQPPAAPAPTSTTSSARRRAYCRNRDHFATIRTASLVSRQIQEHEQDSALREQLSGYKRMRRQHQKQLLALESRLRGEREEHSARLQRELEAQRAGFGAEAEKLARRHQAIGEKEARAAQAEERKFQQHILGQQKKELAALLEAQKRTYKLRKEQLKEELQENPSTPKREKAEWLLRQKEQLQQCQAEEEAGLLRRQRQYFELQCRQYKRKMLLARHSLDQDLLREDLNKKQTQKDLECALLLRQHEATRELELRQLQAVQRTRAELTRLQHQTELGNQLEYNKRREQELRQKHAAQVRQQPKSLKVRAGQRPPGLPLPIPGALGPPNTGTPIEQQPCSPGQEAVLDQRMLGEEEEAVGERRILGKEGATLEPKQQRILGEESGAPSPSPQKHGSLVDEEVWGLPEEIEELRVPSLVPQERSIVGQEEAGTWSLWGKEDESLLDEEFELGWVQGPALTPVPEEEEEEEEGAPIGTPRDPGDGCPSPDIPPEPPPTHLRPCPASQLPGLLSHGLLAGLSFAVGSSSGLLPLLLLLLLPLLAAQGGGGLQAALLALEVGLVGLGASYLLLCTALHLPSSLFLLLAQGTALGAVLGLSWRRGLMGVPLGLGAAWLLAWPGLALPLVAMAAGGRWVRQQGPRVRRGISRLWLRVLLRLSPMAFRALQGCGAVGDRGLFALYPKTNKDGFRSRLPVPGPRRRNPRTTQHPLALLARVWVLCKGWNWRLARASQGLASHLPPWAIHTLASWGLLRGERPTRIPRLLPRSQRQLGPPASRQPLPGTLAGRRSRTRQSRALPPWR
The following applies: at 1 µM.

The target of experiment [7] is T3, Serine/threonine-protein kinase TAO2 (Homo sapiens). The following applies: at 10 µM.
Experiment [8] concerns the target T4, Serine/threonine-protein kinase TAO3 (Homo sapiens) (UniProt Q9H2K8).
T4 sequence (whole entry): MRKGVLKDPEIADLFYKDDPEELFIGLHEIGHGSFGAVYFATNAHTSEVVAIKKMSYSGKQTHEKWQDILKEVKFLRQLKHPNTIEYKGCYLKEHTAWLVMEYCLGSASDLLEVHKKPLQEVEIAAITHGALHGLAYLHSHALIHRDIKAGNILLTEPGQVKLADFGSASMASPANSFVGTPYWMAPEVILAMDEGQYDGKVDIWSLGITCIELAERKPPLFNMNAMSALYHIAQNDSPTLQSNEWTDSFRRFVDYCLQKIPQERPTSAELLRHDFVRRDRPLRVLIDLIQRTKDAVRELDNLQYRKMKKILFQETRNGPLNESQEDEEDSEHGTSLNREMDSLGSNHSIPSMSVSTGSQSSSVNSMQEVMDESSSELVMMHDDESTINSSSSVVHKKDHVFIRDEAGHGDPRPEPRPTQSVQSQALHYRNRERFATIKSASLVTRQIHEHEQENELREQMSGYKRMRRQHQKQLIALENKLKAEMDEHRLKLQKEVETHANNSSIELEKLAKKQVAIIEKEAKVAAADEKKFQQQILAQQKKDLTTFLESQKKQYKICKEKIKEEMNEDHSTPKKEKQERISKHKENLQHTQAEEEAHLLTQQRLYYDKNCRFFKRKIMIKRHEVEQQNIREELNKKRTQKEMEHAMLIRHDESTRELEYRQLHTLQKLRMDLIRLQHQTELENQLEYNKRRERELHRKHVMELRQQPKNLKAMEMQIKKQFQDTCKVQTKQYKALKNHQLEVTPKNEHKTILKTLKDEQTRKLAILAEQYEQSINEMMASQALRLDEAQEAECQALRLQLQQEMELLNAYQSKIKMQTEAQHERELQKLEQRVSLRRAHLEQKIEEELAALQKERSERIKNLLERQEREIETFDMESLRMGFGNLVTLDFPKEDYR
To be noted: at 1 µM.

Experiment [9] deals with T4, Serine/threonine-protein kinase TAO3 (Homo sapiens). To be noted: at 10 µM.
For experiment [10], the target named is T5, Serine/threonine-protein kinase TBK1 (Homo sapiens) (UniProt Q9UHD2).
T5 sequence (whole entry): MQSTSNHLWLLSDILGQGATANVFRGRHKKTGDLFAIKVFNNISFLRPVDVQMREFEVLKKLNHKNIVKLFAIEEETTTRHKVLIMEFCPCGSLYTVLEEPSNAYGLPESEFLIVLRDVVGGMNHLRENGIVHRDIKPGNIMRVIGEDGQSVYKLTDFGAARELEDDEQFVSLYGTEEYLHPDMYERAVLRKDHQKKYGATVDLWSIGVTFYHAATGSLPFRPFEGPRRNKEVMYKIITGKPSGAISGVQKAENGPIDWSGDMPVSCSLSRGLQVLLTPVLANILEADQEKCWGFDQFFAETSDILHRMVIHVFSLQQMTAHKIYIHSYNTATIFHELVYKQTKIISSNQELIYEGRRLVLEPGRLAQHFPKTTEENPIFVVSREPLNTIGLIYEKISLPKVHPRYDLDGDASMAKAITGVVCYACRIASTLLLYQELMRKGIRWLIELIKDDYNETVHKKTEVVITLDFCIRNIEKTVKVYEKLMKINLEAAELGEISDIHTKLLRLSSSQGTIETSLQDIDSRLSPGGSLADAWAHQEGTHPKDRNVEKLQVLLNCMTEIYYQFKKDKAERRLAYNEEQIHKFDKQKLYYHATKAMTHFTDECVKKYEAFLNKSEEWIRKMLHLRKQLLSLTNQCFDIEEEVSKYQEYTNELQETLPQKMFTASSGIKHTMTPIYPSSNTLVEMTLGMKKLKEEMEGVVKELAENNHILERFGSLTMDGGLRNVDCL
The following applies: at 1 µM.

The structures appear in SMILES notation.

As for `CO[C@H]1C[C@@H]2CC[C@@H](C)[C@@](O)(O2)C(=O)C(=O)N2CCCC[C@H]2C(=O)O[C@H]([C@H](C)C[C@@H]2CC[C@@H](O)[C@H](OC)C2)CC(=O)[C@H](C)/C=C(\C)[C@@H](O)[C@@H](OC)C(=O)[C@H](C)C[C@H](C)/C=C/C=C/C=C/1C`, the residual activity stood at 78% in [1]; 89% in [2]; 82% in experiment [3]; 102% in experiment [4]; 87% in [5]; 99% in experiment [6]. The residual activity in [7] was determined as 96%; in [8] it was 97%; in [9], 85%; in experiment [10], 63%.
